Reference: PubChem BioAssay (NCI)
About 83,000 compounds went through this panel and 20% of them were active in at least one assay; those are over-represented in the sample as a whole.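 A percent growth of 40 corresponds to 60% growth inhibition; 0 means no net growth; -100 means all cells died. Active threshold: below 10.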 Unmarked numbers belong to inactive results. Calls of active or inactive are those of the source.

System: CCRF-CEM leukemia
Experiment: NCI-60 one-dose screen, 48 h (100 = growth as untreated, 0 = no growth, -100 = all killed)
Conditions: 10 µM unless noted
Protocol: Growth inhibition of the CCRF-CEM human tumor cell line is measured as a screen for anti-cancer activity. Cells are grown in 96 well plates and exposed to the test compound for 48 hours. Compounds are tested at a single concentration, which is 10^-5 M for most compounds. The reported endpoint is percent growth (GI% or GIPRCNT), where numbers from 0 - 100% represent growth inhibition, and numbers from -100% - 0 represent cell death. For example, a value of 40 represents 60% growth inhibition. A value of 0 means no net growth occurred over the course of the experiment. A value of -40 indicates 40% of cells at the beginning of the experiment died by the end of the experiment. A value of -100 means all cells are dead at the end of the experiment.
NCI-60 Human Tumor Cell Lines Screen was performed using the standard one-dose NCI protocol, which is described in more detail at https://dtp.cancer.gov/discovery_development/nci-60/default.htm.
Compounds with GIPRCNT values below 10 were considered active. Activity score was based on GIPRCNT using the following formula: […]
Score is 0 for GIPRCNT values of 100 or above, 50 for GIPRCNT values of 0, and 100 for GIPRCNT values of -100.

Row | Compound | growth
1 | COc1ccc(Oc2nc(Nc3ccc(N4CCOCC4)cc3)ncc2NC(=O)Nc2cc(OC)cc(OC)c2)cc1 | 65%
2 | COc1cc2nc3sc(C(=O)Nc4ccc(C(=O)OC(C)C)cc4)c(C(=O)Nc4ccc(Cl)cc4C)n3c(=O)c2cc1OC | 23.6%
3 | CCN(CC)CCN1C(=O)c2cccc3c(/C=C/CN4C(=O)c5cccc6cccc(c56)C4=O)ccc(c23)C1=O | 25.4%
4 | C#CC#CC#CC#CC#CC#CC#CC#CC[C@@H]1OC[C@@H](COC(=O)O[C@@H](C(=O)O[C@H]2C[C@@]3(O)[C@@H](OC(=O)c4ccccc4)[C@@H]4[C@]5(OC(C)=O)CO[C@@H]5C[C@H](O)[C@@]4(C)C(=O)[C@H](OC(C)=O)C(=C2C)C3(C)C)[C@@H](NC(=O)c2ccccc2)c2ccccc2)O1 | 6.05% (active)
5 | COc1cc(C2C(C(=O)OCc3ccccc3)=C(C)NC(C)=C2C(=O)OCc2ccccc2)cc(OC)c1OC | 11.3%
6 | Cc1ccc(C(=O)c2ccc(CC(=O)N=Nc3c(O)[nH]c4ccc(Br)cc34)n2C)cc1 | 95.4%
7 | C#COc1cccc(Nc2ncnc3cc(NC(=O)[C@@H](C)Cl)ccc23)c1 | 3.09% [6.25 µM] (active)
8 | COc1ccc(C[n+]2c3ccccc3n3c4ccc(N)cc4ccc32)c(OC)c1OC | 40.4%
9 | COc1cccc(CCNc2ncnc3c2ncn3Cc2nnc3c4ccccc4c(Cl)nn23)c1 | 34%
10 | Cc1ccc(C2CC(c3nc(-c4ccc(Cl)cc4)oc3C)=NN2C(=O)c2ccncc2)cc1 (stereo not given) | 90.7%
11 | C=C(CNCCO)[C@@H]1CC[C@]2(CO)CC[C@]3(C)[C@H](CC[C@@H]4[C@@]5(C)CCC(N)C(C)(C)[C@@H]5CC[C@]43C)[C@@H]12 (stereo not given in full) | 1.11% (active)
12 | O=C(c1c[nH]c2ccccc12)c1n[nH]c(=S)n1-c1cccc(Br)c1 | 90.6%
13 | COc1ccc(/C=C/C(c2cc(OC)c(OC)c(OC)c2)n2cncn2)cc1 (stereo not given) | 35.1%
14 | COc1ccc(/C(C)=C(/c2ccc(OCCCN(C)C)cc2)c2ccc(OC(=O)c3ccccc3)cc2)cc1 | 64.3%
15 | CSc1nc(C)c([N+](=O)[O-])c(N)n1 | 62.5%
16 | CCCCNC(=O)Oc1ccc(/C(=C(/C)Cc2ccc(OC)cc2)c2ccc(OCCN3CCCCC3)cc2)cc1 | 42.8%
17 | O=S(=O)(Oc1ccc(Br)cc1)c1ccc(Cl)cc1 | 97%
18 | COc1ccc(/C=C(/C(=O)n2cnnn2)c2cc(OC)c(OC)c(OC)c2)cc1 | 5.78% (active)
19 | CC(=O)ON1CCCC(P(=O)(OCCSC(=O)C(C)(C)C)OCCSC(=O)C(C)(C)C)C1=O (stereo not given) | -6.31% (active)
20 | Nc1nc(N)c2c(n1)NC(c1cccc(Nc3ccnc4cc(C(F)(F)F)ccc34)c1)CC(c1ccc(Br)cc1)=N2 (stereo not given) | 17%

Row | Compound | growth
21 | C=CCC(CCCC)(C(=O)OCC)C(=O)OCC | 93.2%
22 | CCOc1cccc(/C=N/NC(=O)c2cccc(Nc3ccnc(C(F)(F)F)c3)c2)c1O | 6.39% (active)
23 | Fc1ccc2[nH]cc(-c3nc(-c4c[nH]c5ccncc45)cs3)c2c1 | -19.2% (active)
24 | CCCCCCCCCCCCCOC(=O)c1c(C)[nH]c(/C=C2\N=C(c3ccc[nH]3)C=C2OC)c1C | 17.8%
25 | Cc1nn(-c2cc(NC3CCC(O)CC3)c3c(=O)[nH]c(CCC(F)(F)F)cc3c2)c2c1C(=O)CC(C)(C)C2 (stereo not given) | 66.6%
26 | O=C(CN1CCN(c2cc3c(cc2F)c(=O)c(C(=O)O)cn3C2CC2)CC1)N/N=C/c1ccco1 | 107%
27 | CC1(C)C(N)=Nc2cc(OCCCN3Cc4ccccc4C3)c(OCC3CC3)cc21 | 19.1%
28 | CCOC(=O)c1c(C)nc2ccccc2c1/C=C/c1cccs1 | 76.4%
29 | Nc1nc2c(c3ncccc13)C(c1cccc(Cl)c1)Cc1ncccc1-2 (stereo not given) | 19.7%
30 | CCOC(=O)C1=C(C)/C(=C\c2[nH]c(C)c(C(=O)OCC)c2C)N=C1C | 4.69% (active)
31 | CC1(C)CC2=C3C=C[C@@H]4[C@@]5(C)CCC(=O)C(C)(C)[C@@H]5CC[C@@]4(C)[C@]3(C)CC[C@@]2(C(=O)O)C[C@H]1O | 13.3%
32 | NC1(CO)COC(c2ccccc2)OC1 (stereo not given) | 99.4%
33 | COc1ccc(-c2nn(-c3ccccc3)cc2/C=C/C(=O)NNC(=O)Nc2ccc(C)cc2)cc1 | 47.4%
34 | Nc1ccc(-c2csc(-n3[nH]c(=O)ccc3=O)n2)cc1 | 96.4%
35 | CN1CCN(Cc2ccc(NC(=O)c3cncc(C#Cc4cnc(N)c5ccc(F)cc45)c3)cc2C(F)(F)F)CC1 | -8.78% (active)
36 | CCCCCCCCCCCCCCCCCCOc1ccccc1CC(=O)NCC[N+]1(C)CCCCC1 | 17.1%
37 | CNC(=O)c1cc(Oc2ccc3c(c2)sc2nc(-c4ccc(OC)cc4)cn23)ccn1 | 66.9%
38 | COc1ccc(C(=O)Cn2c(C(=O)c3ccc(OC)cc3)nc3ccccc32)cc1 | 0.632% (active)
39 | CCN(CC)CCCOc1ccc2ncnc(Nc3ccc(Oc4cccc(C(F)(F)F)c4)c(Cl)c3)c2c1 | 1.81% (active)
40 | CCN1C(=O)N(CC)C2C1NC(=S)N2/N=C/c1ccc(OC)cc1 (stereo not given) | 52.8%
